# From the supplement of paper PMC7411054
# Where a name gives a salt, the structure may show the parent alone.
# Assays:
# Experiment in all cases: lowest phenotypically active concentration; higher = less potent
# Conditions in all cases: treatment time: 24 h
# HepG2-ACTB-RAB5A = test system: HepG2-ACTB-RAB5A
# Summary of the method: (§1)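 Fifteen gene-edited A549, HepG2 and WPMY1 reporter lines (BFP segmentation plus GFP and RFP/FusionRed markers) were treated at 0.3, 1, 3 or 9 µM for 24 h, four wells each, then imaged live. Live-cell features per well were normalised to DMSO control wells. Deviation required ≥3 of 4 wells beyond the 95th percentile of DMSO Euclidean distances, and reproducibility required median replicate Pearson correlation above the 95th percentile of non-replicates. Phenotypic activity needed both criteria.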
# HepG2-CANX-COX4 = test system: HepG2-CANX-COX4
# Summary of the method: as §1
# HepG2-GM130-SQSTM1 = test system: HepG2-GM130-SQSTM1
# Summary of the method: as §1
# HepG2-TP53BP1-CLTA = test system: HepG2-TP53BP1-CLTA
# Summary of the method: as §1
# HepG2-TUBA1B-RELA = test system: HepG2-TUBA1B-RELA
# Summary of the method: as §1
# WPMY1-ACTB-RAB5A = test system: WPMY1-ACTB-RAB5A
# Summary of the method: as §1
# WPMY1-CANX-COX4 = test system: WPMY1-CANX-COX4
# Summary of the method: as §1
# WPMY1-GM130-SQSTM1 = test system: WPMY1-GM130-SQSTM1
# Summary of the method: as §1
# WPMY1-TP53BP1-CLTA = test system: WPMY1-TP53BP1-CLTA
# Summary of the method: as §1
# WPMY1-TUBA1B-RELA = test system: WPMY1-TUBA1B-RELA
# Summary of the method: as §1
SMILES,lowest phenotypically active concentration (HepG2-ACTB-RAB5A),lowest phenotypically active concentration (HepG2-CANX-COX4),lowest phenotypically active concentration (HepG2-GM130-SQSTM1),lowest phenotypically active concentration (HepG2-TP53BP1-CLTA),lowest phenotypically active concentration (HepG2-TUBA1B-RELA),lowest phenotypically active concentration (WPMY1-ACTB-RAB5A),lowest phenotypically active concentration (WPMY1-CANX-COX4),lowest phenotypically active concentration (WPMY1-GM130-SQSTM1),lowest phenotypically active concentration (WPMY1-TP53BP1-CLTA),lowest phenotypically active concentration (WPMY1-TUBA1B-RELA)
COc1cc2ncnc(Nc3ccc(O)c(Br)c3)c2cc1OC,3 µM,9 µM,9 µM,3 µM,3 µM,3 µM,3 µM,3 µM,3 µM,
O=C(NC(NC(=S)Nc1ccc(F)c([N+](=O)[O-])c1)C(Cl)(Cl)Cl)C(c1ccccc1)c1ccccc1 (stereo not drawn),9 µM,9 µM,9 µM,9 µM,9 µM,9 µM,9 µM,9 µM,9 µM,9 µM
FC(F)(F)c1ccc(/C=C/c2nc(COc3ccc(CCCCn4ccnn4)cc3)co2)cc1,≤ 0.3 µM,≤ 0.3 µM,≤ 0.3 µM,≤ 0.3 µM,≤ 0.3 µM,,,,,
COc1cc(N2CCC(O)CC2)ccc1Nc1cc(Nc2ccccc2S(=O)(=O)C(C)C)c2cc[nH]c2n1 [Mps1-IN-1 dihydrochloride],≤ 0.3 µM,≤ 0.3 µM,≤ 0.3 µM,≤ 0.3 µM,1 µM,9 µM,≤ 0.3 µM,3 µM,3 µM,
O=C1NC(=O)[C@@H](c2cn3c4c(cccc24)CCC3)[C@@H]1c1c[nH]c2ccccc12 [tivantinib],1 µM,1 µM,1 µM,1 µM,1 µM,≤ 0.3 µM,1 µM,1 µM,1 µM,1 µM
C#Cc1cccc(Nc2ncnc3cc(OCCOC)c(OCCOC)cc23)c1 [erlotinib],3 µM,3 µM,3 µM,9 µM,3 µM,,,,,
COc1cc(C[C@H]2C(=O)OC[C@@H]2Cc2ccc(OC)c(OC)c2)ccc1O [Arctigenin],9 µM,9 µM,9 µM,1 µM,1 µM,,,,,
COc1ccc2c(NC(=O)Nc3cccc(C(F)(F)F)n3)ccnc2c1,9 µM,1 µM,9 µM,9 µM,3 µM,1 µM,1 µM,3 µM,1 µM,
O=C1NC(=O)C(c2ccccc2[N+](=O)[O-])=C1Nc1ccc(O)c(Cl)c1,9 µM,9 µM,9 µM,3 µM,3 µM,9 µM,,,,
CC[C@H](CO)Nc1nc(NCc2ccc(-c3ccccn3)cc2)c2ncn(C(C)C)c2n1,≤ 0.3 µM,≤ 0.3 µM,≤ 0.3 µM,≤ 0.3 µM,≤ 0.3 µM,≤ 0.3 µM,≤ 0.3 µM,≤ 0.3 µM,≤ 0.3 µM,≤ 0.3 µM
CO[C@H]1C[C@@H]2CC[C@@H](C)[C@@](O)(O2)C(=O)C(=O)N2CCCC[C@H]2C(=O)O[C@H]([C@H](C)C[C@@H]2CC[C@@H](OC(=O)C(C)(CO)CO)[C@H](OC)C2)CC(=O)[C@H](C)C=C(C)[C@@H](O)[C@@H](OC)C(=O)[C@H](C)C[C@H](C)C=CC=CC=C1C [Temsirolimus],≤ 0.3 µM,1 µM,≤ 0.3 µM,≤ 0.3 µM,1 µM,≤ 0.3 µM,≤ 0.3 µM,≤ 0.3 µM,≤ 0.3 µM,3 µM
CN(C)CCCNc1c2c(=O)n(C)c(=O)nc-2n(C)c2ccccc12,9 µM,9 µM,9 µM,9 µM,9 µM,9 µM,9 µM,9 µM,9 µM,3 µM
CCN(CCO)CCCOc1ccc2c(Nc3cc(CC(=O)Nc4cccc(F)c4)n[nH]3)ncnc2c1 [barasertib-HQPA],≤ 0.3 µM,≤ 0.3 µM,≤ 0.3 µM,≤ 0.3 µM,≤ 0.3 µM,≤ 0.3 µM,≤ 0.3 µM,≤ 0.3 µM,≤ 0.3 µM,≤ 0.3 µM
Cc1cc(Nc2ncc3c(n2)N(C)C(=O)N(c2cc(NC(=O)c4cccc(C(F)(F)F)c4)ccc2C)C3)n(C)n1 [Pluripotin],≤ 0.3 µM,≤ 0.3 µM,≤ 0.3 µM,≤ 0.3 µM,≤ 0.3 µM,≤ 0.3 µM,1 µM,≤ 0.3 µM,1 µM,1 µM
CN1CCC(=C2c3ccccc3CC(=O)c3sccc32)CC1 [ketotifen],9 µM,9 µM,9 µM,9 µM,3 µM,9 µM,9 µM,9 µM,9 µM,9 µM
COc1ccc(N(C)c2nc(C)nc3ccccc23)cc1 [MPC 6827 hydrochloride],≤ 0.3 µM,≤ 0.3 µM,≤ 0.3 µM,≤ 0.3 µM,≤ 0.3 µM,≤ 0.3 µM,≤ 0.3 µM,≤ 0.3 µM,≤ 0.3 µM,≤ 0.3 µM

SMILES,lowest phenotypically active concentration (HepG2-ACTB-RAB5A),lowest phenotypically active concentration (HepG2-CANX-COX4),lowest phenotypically active concentration (HepG2-GM130-SQSTM1),lowest phenotypically active concentration (HepG2-TP53BP1-CLTA),lowest phenotypically active concentration (HepG2-TUBA1B-RELA),lowest phenotypically active concentration (WPMY1-ACTB-RAB5A),lowest phenotypically active concentration (WPMY1-CANX-COX4),lowest phenotypically active concentration (WPMY1-GM130-SQSTM1),lowest phenotypically active concentration (WPMY1-TP53BP1-CLTA),lowest phenotypically active concentration (WPMY1-TUBA1B-RELA)
COc1cc(/C=C/c2ccc(OC)cc2OC)cc(OC)c1,3 µM,3 µM,3 µM,3 µM,3 µM,1 µM,1 µM,1 µM,1 µM,1 µM
Cc1ccc(NC(=O)c2ccc(CN3CCN(C)CC3)cc2)cc1Nc1nc(-c2cccnc2)cs1 [masitinib],3 µM,3 µM,3 µM,3 µM,9 µM,3 µM,3 µM,≤ 0.3 µM,9 µM,9 µM
C/C=C1\NC(=O)[C@H]2CSSCCC=C[C@H](CC(=O)N[C@H](C(C)C)C(=O)N2)OC(=O)[C@H](C(C)C)NC1=O,≤ 0.3 µM,≤ 0.3 µM,≤ 0.3 µM,≤ 0.3 µM,≤ 0.3 µM,≤ 0.3 µM,≤ 0.3 µM,≤ 0.3 µM,≤ 0.3 µM,≤ 0.3 µM
CCNC(=O)c1noc(-c2cc(C(C)C)c(O)cc2O)c1-c1ccc(CN2CCOCC2)cc1,≤ 0.3 µM,≤ 0.3 µM,≤ 0.3 µM,≤ 0.3 µM,≤ 0.3 µM,≤ 0.3 µM,≤ 0.3 µM,≤ 0.3 µM,≤ 0.3 µM,≤ 0.3 µM
C=CC(=O)N1CCC[C@@H](n2nc(-c3cccc(C(=O)Nc4ccc(C(C)C)c(C)c4)c3)c3c(N)ncnc32)C1,1 µM,1 µM,1 µM,1 µM,1 µM,1 µM,3 µM,3 µM,9 µM,3 µM
COc1c(C)cnc(Cn2cc(C#CCC(C)(C)O)c3c(Cl)nc(N)nc32)c1C,≤ 0.3 µM,≤ 0.3 µM,≤ 0.3 µM,≤ 0.3 µM,≤ 0.3 µM,≤ 0.3 µM,≤ 0.3 µM,≤ 0.3 µM,≤ 0.3 µM,≤ 0.3 µM
Nc1ncn([C@@H]2O[C@H](CO)[C@@H](O)[C@H]2O)c(=O)n1 [5-Azacytidine],≤ 0.3 µM,≤ 0.3 µM,≤ 0.3 µM,≤ 0.3 µM,1 µM,3 µM,3 µM,1 µM,3 µM,3 µM
COc1cc(Br)c(Nc2nc(-c3c(C)nc4ncccn34)cs2)c(Br)c1,1 µM,1 µM,1 µM,1 µM,1 µM,1 µM,1 µM,1 µM,3 µM,1 µM
O=C(CCCCCCC(=O)Nc1ccccc1)NO,1 µM,1 µM,≤ 0.3 µM,3 µM,1 µM,1 µM,≤ 0.3 µM,1 µM,1 µM,1 µM
C[C@H]1[C@H]2CC[C@H]3[C@@H]4CC=C5C[C@@H](N(C)C)CC[C@]5(C)[C@H]4CC[C@]23CN1C [Conessine],9 µM,9 µM,3 µM,1 µM,3 µM,9 µM,3 µM,1 µM,3 µM,9 µM
C=CC(=O)Nc1cccc(Nc2nc(Nc3ccc(OCCOC)cc3)ncc2F)c1,3 µM,3 µM,3 µM,9 µM,9 µM,3 µM,3 µM,3 µM,9 µM,3 µM
OC[C@H]1O[C@@H](n2cnc3c(NCc4ccco4)ncnc32)[C@H](O)[C@@H]1O [Kinetin riboside],1 µM,1 µM,3 µM,3 µM,1 µM,1 µM,3 µM,1 µM,1 µM,3 µM
Oc1cccc(Nc2ccnc3cc(-c4cccc(CN5CCOCC5)c4)sc23)c1 [LCB 03-0110 dihydrochloride],1 µM,1 µM,3 µM,3 µM,1 µM,3 µM,3 µM,3 µM,3 µM,3 µM
CCOC(=O)CCNc1cc(N2CCc3ccccc3CC2)nc(-c2ccccn2)n1,3 µM,3 µM,3 µM,3 µM,3 µM,9 µM,9 µM,3 µM,3 µM,9 µM
CCCC1(CCC)CCC2(CCN(CCCN(CC)CC)C2)CC1 [Atiprimod dihydrochloride],1 µM,1 µM,1 µM,1 µM,≤ 0.3 µM,1 µM,1 µM,1 µM,1 µM,1 µM
